Screening data: PubChem, National Center for Advancing Translational Sciences (NCATS)
This is a sample that favours compounds with a hit; in the whole collection about 6.5% have one here.
VACV Venus inh: vaccinia inhibition (Venus reporter). Vaccinia virus Venus reporter expression, fluorescence. Potency, µM (titrated, usually from 36.5 µM), usual class: inhibitors. 330,000 tested, 0.46% active; calls by dose curve; tested in A549 cells; also: nearly all actives have a fitted effect of over 30% in size
VACV mCherry inh: inhibitors of vaccinia virus infection (mCherry reporter signal). Vaccinia virus mCherry reporter infection, fluorescence. Potency, µM (titrated, usually from 36.5 µM), usual class: inhibitors. 310,000 tested, 0.63% active. AID 720579; calls by dose curve; tested in A549 cells; also: nearly all actives have a fitted effect of over 35% in size
FMDV inh: blocks foot and mouth disease virus; 410,000 tested, 1.2% active; FMDV antiviral cell-based qHTS; Potency, µM (highest dose often 57.9 µM), most hits filed as inhibitors; calls by dose curve; tested in HEK293T cells; also: read-out not given here; nearly all actives have a fitted effect of over 45% in size
MARV entry inh: Marburg virus entry inhibition | Marburg virus pseudotyped entry inhibition, cell reporter | Potency, µM (titrated, usually from 37.8 µM), usual class: inhibitors | 300,000 tested, 1.8% active | AID 540276; calls by dose curve; tested in HEK293 cells
LASV entry inh: blocks Lassa virus binding to or entry into cells. Lassa virus pseudotype entry inhibition, cell reporter. Potency, µM (highest dose often 37.9 µM), hits mostly inhibitors. 300,000 tested, 1.2% active. AID 540256; calls by dose curve; tested in HEK293 cells; also: nearly all actives have a fitted effect of over 50% in size
HCMV inh: human cytomegalovirus inhibition; activity change, negative = inhibition, % at 57.5 µM; AID 1259415; HFF cells, HCMV-luciferase reporter, 72 h; stronger effect = lower value; 410,000 tested, 4.5% active; in the data active = activity change below about -60%; inconclusive = no clear call, values can overlap the other calls; inactive = above about -39%
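Human foreskin fibroblasts infected with luciferase-reporter HCMV at MOI 1 PFU/cell, compounds at two doses. Luciferase measured 72 h post infection; normalized to buffer-only basal and Salinomycin (10uM) controls.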
Large screens that a line does not name were inactive; ! = a repeat was not active.

COC1=C[C@H](C(=O)NCc2ccc(Br)cc2)C(C)C(c2ccccc2)CC1=O (some centres undefined)	none (no result: VACV Venus inh, VACV mCherry inh, FMDV inh, LASV entry inh, HCMV inh)
CC12CN(NC(=O)c3ccccc3F)C3(C#N)CC1CCC23C (centres undefined)	HCMV inh -75
Cc1ccc(NNC(=O)c2cc(C(C)(C)C)nn2Cc2ccccc2)cc1	VACV mCherry inh inconclusive, LASV entry inh inconclusive
CC(=O)Nc1ccc(S(=O)(=O)NCCSCc2ccccc2Cl)cc1	VACV Venus inh inconclusive, MARV entry inh inconclusive, LASV entry inh inconclusive, HCMV inh -84
CCOC(=O)C1=CCN(S(=O)(=O)c2ccc(Br)cc2)C1c1cccc(Br)c1 (centres undefined)	none (no result: VACV Venus inh, VACV mCherry inh, FMDV inh, MARV entry inh, LASV entry inh)
O=C(Nc1cccc2ccccc12)c1ccc([N+](=O)[O-])s1	VACV Venus inh inconclusive, VACV mCherry inh inconclusive, LASV entry inh inconclusive, HCMV inh -98
CSc1nc(=O)[nH]c2nc[nH]c12	none (no result: FMDV inh, MARV entry inh, LASV entry inh, HCMV inh)
COc1ccc(NC(=O)c2cnc(SC)n2-c2ccc(F)cc2)c(OC)c1	FMDV inh inconclusive, MARV entry inh 12.6µM, LASV entry inh inconclusive
COc1cc(OC)c(NC(=O)CCCn2nc(C)c3sc4ccccc4c3c2=O)cc1Cl	MARV entry inh 3.2µM, LASV entry inh inconclusive
CC(C)(C)C(=O)NNC(=O)c1cc(C(C)(C)C)nn1Cc1ccccc1	MARV entry inh 10µM, LASV entry inh inconclusive
CC1=Nc2ccccc2/C1=C/c1c(O)n(C)c(=O)[nH]c1=O	FMDV inh 32µM, MARV entry inh inconclusive
COc1cccc(C2(CC(=O)N3CCC(c4nc5ccccc5o4)CC3)CC(=O)N(C)C2=O)c1 (centres undefined)	none (no result: MARV entry inh, LASV entry inh, HCMV inh)
Cc1ccccc1-n1nc(CO)c(C(=O)NCc2cccs2)n1	MARV entry inh inconclusive, LASV entry inh inconclusive
CC(=O)Nc1ccc(S(=O)(=O)N2CCN=C2SCc2ccc([N+](=O)[O-])cc2)cc1	FMDV inh 22µM, MARV entry inh 13µM, LASV entry inh inconclusive, HCMV inh inconclusive
Fc1ccc(CN2CCCCCCC2)cc1	none
N/C(=N\OC(=O)c1ccccc1Cl)c1ccncc1	MARV entry inh inconclusive, HCMV inh -99
Cc1ccc(S(=O)(=O)N2C[C@H]3n4c(=O)ccc(=O)n4C[C@H](OC(=O)NCc4ccccc4F)[C@@]3(O)C2)cc1	VACV Venus inh inconclusive, VACV mCherry inh inconclusive, FMDV inh 20µM, HCMV inh -102 (no result: MARV entry inh, LASV entry inh)
Cc1cc(C)cc(NC(=O)/C=C/c2ccc([N+](=O)[O-])s2)c1	HCMV inh -92
CCOC(=O)N1CCN(c2c(NCc3ccc(F)cc3)c(=O)c2=O)CC1	none (no result: MARV entry inh, LASV entry inh)
CC(=O)N1Cc2ccccc2C(C)CC12CCCC2 (centres undefined)	FMDV inh 25µM
Cc1ccc2cc(CNCc3cccc4ccccc34)c(N3CCC(O)CC3)nc2c1	none (no result: MARV entry inh, LASV entry inh, HCMV inh)
CCCCC[C@H](C)N1C[C@H](COCc2ccccc2)Oc2cc(N3CC[C@@H](N(C)C)C3)ccc2S1(=O)=O	HCMV inh -101 (no result: MARV entry inh, LASV entry inh)
CCOC(=O)c1ccc2c(c1)N(CC(=O)Nc1ccc(C)cc1C)C(=O)c1ccccc1S2	none (no result: MARV entry inh)
COc1ccc(CC2SC(=Nc3ccc(F)cc3)NC2=O)cc1 (centres undefined)	LASV entry inh 4.5µM
O=C1c2c(O)ccc(O)c2C(=O)c2c(NCCNCCO)ccc(NCCNCCO)c21	VACV Venus inh 10µM, VACV mCherry inh inconclusive, FMDV inh inconclusive, MARV entry inh 0.056µM, LASV entry inh 0.5µM, HCMV inh -98
FC(F)Oc1ccc(NC(=S)NC23CC4CC(CC(C4)C2)C3)cc1	FMDV inh inconclusive, LASV entry inh 2.51µM
Cc1ccc(Cl)c(NC(=O)CCl)c1Cl	VACV Venus inh inconclusive, VACV mCherry inh inconclusive, MARV entry inh 6.3µM, LASV entry inh inconclusive, HCMV inh inconclusive
Cc1cccc(C(=O)N/N=C/c2coc3ccccc3c2=O)c1	none (no result: VACV Venus inh, VACV mCherry inh, MARV entry inh, LASV entry inh)
O=C(O)c1cc(-c2ccccc2)n(-c2ccccc2C(=O)O)n1	HCMV inh -100
C[C@@H]1CCCN1[C@@H]1C[S+](=O)([O-])N[C@@H]1COCc1ccccc1	none (no result: VACV Venus inh, VACV mCherry inh, FMDV inh, MARV entry inh, HCMV inh)
Cc1ccc(C)c(NC(=O)CSc2nnc(CCCCCNC(=O)OC(C)(C)C)o2)c1	FMDV inh 16µM (no result: VACV Venus inh, VACV mCherry inh)
CC(=O)C1=C(C)NC(SCC(=O)c2ccc(Cl)cc2Cl)=C(C#N)C1c1ccco1 (centres undefined)	LASV entry inh inconclusive, HCMV inh -68 (no result: FMDV inh)
O=S(=O)(c1ccccc1)N1CCC2(CC1)CN(c1ccccn1)C2	none (no result: VACV Venus inh, VACV mCherry inh, MARV entry inh, LASV entry inh, HCMV inh)
COC(=O)[C@@H]1CCCN1C(=O)c1cnn(-c2nccc(-c3cc(C)sc3C)n2)c1C1CC1	none (no result: MARV entry inh, LASV entry inh, HCMV inh)
CC(OC(=O)c1ccc(NC(=O)CC#N)cc1)C(=O)Nc1ccc(Oc2ccccc2)cc1 (centres undefined)	none (no result: VACV Venus inh, VACV mCherry inh, FMDV inh, MARV entry inh, LASV entry inh)
CCOc1ccc(N2C(=O)c3[nH]nc(-c4ccc(OC)cc4)c3C2c2cccs2)cc1 (centres undefined)	VACV Venus inh inconclusive, VACV mCherry inh inconclusive, FMDV inh 39.8µM, MARV entry inh 7.94µM, LASV entry inh inconclusive, HCMV inh -95.5
COc1ccc(Nc2cc3c(cn2)ncn3Cc2ccccc2)c(C)c1	none (no result: VACV Venus inh, VACV mCherry inh, FMDV inh, MARV entry inh, LASV entry inh)
CN(C)C(=O)Oc1ccc2c(c1)O/C(=C\c1cccc([N+](=O)[O-])c1)C2=O	none (no result: VACV Venus inh, VACV mCherry inh, MARV entry inh, LASV entry inh)
CCOC(=O)c1ccc2nc(NC(=O)c3ccco3)sc2c1	MARV entry inh inconclusive, LASV entry inh inconclusive
C=C(C)CNC(=S)N/N=C/c1ccco1	VACV mCherry inh inconclusive, MARV entry inh inconclusive, HCMV inh -61.2
CCCCCCCCN1[C@@H](CC(=O)O)c2ccc(/C=C/C(=O)O)cc2S1(=O)=O	none (no result: FMDV inh, MARV entry inh, LASV entry inh, HCMV inh)
CC(Nc1ccccc1N1CCCCC1)C(=O)N1CCc2ccccc21 (centres undefined)	FMDV inh inconclusive, HCMV inh -70
NC(=S)Nc1nc2ccccc2s1	MARV entry inh inconclusive, HCMV inh -108
CN1CCC[C@@H]1CCNC(=O)c1c(-c2ccc3c(c2)OCO3)noc1-c1ccsc1	VACV Venus inh inconclusive, HCMV inh -75.3 (no result: MARV entry inh, LASV entry inh)
